We go through nine molecules from PubChem BioAssay.

The source made the active and inactive calls. Unless noted, the rule behind the calls is not given here.

A short description of assay [1]: compound effects on lung adenocarcinoma cell viability – A549, calcein-AM fluorescence, 48 h, basal, profiling panel (AID 1162). Note: test concentration not given here. To be noted: higher = more signal.
Assay [2] can be described thus: compound effects on differentiated 3T3-L1 adipocyte viability – cell-based, 3T3-L1 adipocytes, calcein-AM fluorescence, 48 h, basal, profiling panel (AID 1163). Note: test concentration not given here. To be noted: 3T3-L1 adipocytes viability, higher = more signal.
Assay [3] in a line: compound effects on hepatocellular carcinoma cell viability – HepG2, calcein-AM fluorescence, 48 h, basal, profiling panel (AID 1164). Note: test concentration not given here. Conditions: higher = more signal.
Assay [4] is described as follows: compound effects on multiple myeloma cell viability – MM1S, calcein-AM fluorescence, 48 h, basal, profiling panel (AID 1165).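 Note: viability of MM1S multiple myeloma cells under basal unstimulated conditions; test concentration not given here.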 To be noted: higher = more signal.
A short description of assay [5]: calcein-AM signal in unstimulated myeloma cells – cell-based, calcein-AM fluorescence, 48 h, PK04 Diversity Set, profiling panel (AID 1166).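 Note: cells grown under basal conditions without added stimulus; test concentration not given here.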 To be noted: RPMI8226 myeloma viability, higher = more signal.
The nature of assay [6]: JC-1 mitochondrial signal, unstimulated HepG2 cells – cell-based, JC-1 fluorescence, 24 h, 100 nL compound, profiling panel (AID 1167). Note: test concentration not given here. Conditions: HepG2 mitochondrial potential, higher = more signal.
Assay [7] is described as follows: JC-1 mitochondrial signal, unstimulated adipocytes – cell-based, JC-1 fluorescence, 3T3-L1 adipocytes, 24 h, 100 nL compound, profiling panel (AID 1168). Note: test concentration not given here. Conditions: JC-1 mitochondrial fluorescence, higher = more signal, called active from +8 up or from −8 down.
Assay [8] can be described thus: JC-1 mitochondrial signal, unstimulated myeloma cells – cell-based, JC-1 fluorescence, RPMI8226, 24 h, 100 nL compound, profiling panel (AID 1169). Note: test concentration not given here. To be noted: JC-1 mitochondrial potential fluorescence, higher = more signal.
A short description of assay [9]: JC-1 mitochondrial signal, unstimulated MM1S myeloma – cell-based, JC-1 fluorescence, 24 h, 100 nL compound, profiling panel (AID 1170). Note: test concentration not given here. Conditions: MM1S mitochondrial potential, higher = more signal.
Assay [10] can be described thus: resazurin metabolic signal in A549 cells – cell-based, resazurin fluorescence, 24 h, PK04 Diversity Set, profiling panel (AID 1171). Note: test concentration not given here. Conditions: A549 viability, higher = more signal, called active from +8 up or from −8 down. For orientation: Alamar Blue is a resazurin reagent that responds to reducing activity.
The nature of assay [11]: resazurin metabolic signal in HepG2 cells – cell-based, resazurin fluorescence, 24 h, PK04 Diversity Set, profiling panel (AID 1172). Note: test concentration not given here. Conditions: HepG2 viability, higher = more signal.
A short description of assay [12]: budding yeast growth changes without added modifier – OD600, strain BY4716, 24 h, basal condition, primary screen (AID 1173). Conditions: S. cerevisiae BY4716 growth, OD600, 24 h; higher = more signal, called active from +8 up or from −8 down.
The nature of assay [13]: viability profiling in MM1S myeloma cells – cell-based, resazurin fluorescence, basal, 24 h, PK04 Diversity Set, profiling panel (AID 1174). Note: test concentration not given here. To be noted: higher = more signal, called active from +8 up or from −8 down.
Assay [14] has as its target Dihydroorotate dehydrogenase (quinone), mitochondrial (Plasmodium falciparum (isolate 3D7)) (UniProt Q08210). The assay can be described thus: inhibition of P. falciparum DHODH – biochemical, C-terminal His tag, absorbance 600 nm, primary screen (AID 1175).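 Note: recombinant parasite enzyme with a five histidine tag at its C terminus; test concentration not given here.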 Conditions: PfDHODH enzyme, DCIP absorbance 600 nm; higher = more signal, called active from +8 up or from −8 down.

Assay [15] is described as follows: inhibition of PAO1 biofilm formation – strain PAO1, LB-PBS medium, absorbance 600 nm, primary screen (AID 1176). Note: test concentration not given here. Conditions: P. aeruginosa PAO1 growth/biofilm, A600, 12 h; higher = more signal.
The nature of assay [16]: growth modulation of vineyard yeast isolate – strain RM11-1a, OD600, basal, 24 h, primary screen (AID 1177).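 Note: cultures grown under basal conditions with no added stressor; test concentration not given here.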 To be noted: S. cerevisiae RM11-1a growth, OD600, 24 h; higher = more signal, called active from +8 up or from −8 down.
Assay [17] in a line: growth of efflux-deficient E. coli DRC39 – strain DRC39, OD650, 24 h, E. coli filamentation inducers, primary screen (AID 1178).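 Note: growth measured as culture turbidity by optical density at 650 nm; test concentration not given here.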 Conditions: E. coli DRC39 acrAB, higher = more signal, called active from +8 up or from −8 down.
Assay [18] can be described thus: growth of efflux-deficient E. coli DRC39 – strain DRC39, OD650, 48 h, E. coli filamentation inducers, primary screen (AID 1179).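 Note: screen aims at cell division blockers that make cells filament.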 To be noted: E. coli DRC39 delta-acrAB growth, higher = more signal, called active from +8 up or from −8 down.
Assay [19] in a line: viability profiling in RPMI8226 myeloma cells – cell-based, resazurin fluorescence, basal, 24 h, PK04 Diversity Set, profiling panel (AID 1180).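 Note: RPMI8826 multiple myeloma cell line at 5000 cells per well; test concentration not given here.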 Conditions: higher = more signal.
The target in assay [20] is E3 ubiquitin-protein ligase XIAP (Homo sapiens) (UniProt P98170). As to the kind of experiment: small molecules binding XIAP protein – biophysical, small-molecule microarray, fluorescence 635 nm, primary screen (AID 1181).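 Note: score merges 667 nm emission and signal to noise over triplicate slides.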 Conditions: higher = more signal.
Sequence of E3 ubiquitin-protein ligase XIAP (Homo sapiens) (P98170 whole entry, looked up): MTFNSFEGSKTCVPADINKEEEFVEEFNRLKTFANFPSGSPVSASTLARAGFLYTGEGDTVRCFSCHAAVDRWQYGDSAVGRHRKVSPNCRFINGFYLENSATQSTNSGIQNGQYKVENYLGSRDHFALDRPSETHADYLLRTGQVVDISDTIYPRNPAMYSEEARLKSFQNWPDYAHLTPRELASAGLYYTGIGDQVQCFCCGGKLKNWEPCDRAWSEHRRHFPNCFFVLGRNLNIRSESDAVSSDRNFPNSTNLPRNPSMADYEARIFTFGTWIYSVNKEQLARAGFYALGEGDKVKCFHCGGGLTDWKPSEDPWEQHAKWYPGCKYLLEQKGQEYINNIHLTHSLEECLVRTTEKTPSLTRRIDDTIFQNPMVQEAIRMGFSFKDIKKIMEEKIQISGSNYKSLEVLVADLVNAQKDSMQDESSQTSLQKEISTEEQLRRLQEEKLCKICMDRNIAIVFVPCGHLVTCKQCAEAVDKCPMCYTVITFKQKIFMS

Sequence of Dihydroorotate dehydrogenase (quinone), mitochondrial (Plasmodium falciparum (isolate 3D7)) (Q08210 whole entry, looked up): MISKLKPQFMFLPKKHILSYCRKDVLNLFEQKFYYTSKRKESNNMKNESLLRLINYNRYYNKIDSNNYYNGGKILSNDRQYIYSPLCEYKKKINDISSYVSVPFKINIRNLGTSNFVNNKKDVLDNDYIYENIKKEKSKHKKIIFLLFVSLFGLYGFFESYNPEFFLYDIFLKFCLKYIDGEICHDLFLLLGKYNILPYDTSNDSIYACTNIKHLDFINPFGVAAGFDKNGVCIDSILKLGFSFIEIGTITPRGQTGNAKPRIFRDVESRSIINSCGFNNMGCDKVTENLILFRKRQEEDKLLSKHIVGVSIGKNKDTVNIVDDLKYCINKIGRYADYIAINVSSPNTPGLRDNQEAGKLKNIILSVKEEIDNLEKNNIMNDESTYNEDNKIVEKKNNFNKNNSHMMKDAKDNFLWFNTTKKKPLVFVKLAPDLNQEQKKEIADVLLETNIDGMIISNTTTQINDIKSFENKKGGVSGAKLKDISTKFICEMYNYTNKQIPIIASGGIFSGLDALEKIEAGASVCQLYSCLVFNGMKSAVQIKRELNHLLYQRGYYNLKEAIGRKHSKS

In the case of `O=C(NCCC[N+]1=CC=NC1c1ccccc1)N1CCCc2nc(-c3ccc(Br)cc3)ccc21` (stereo not given), the z-score was 0.478 in assay [1]; -1.13 in assay [2]; -0.598 in [3]; -2.52 in [4]; -0.77 in [5]; 1.13 in assay [6]. The z-score is -0.141 (inactive) in assay [7]; 0.184 in assay [8]; -0.404 in assay [9]; 0.811 (inactive) in assay [10]; 0.0392 in assay [11]; -2.72 (inactive) in assay [12]. Moreover, the z-score in assay [13] is -1.04 (inactive); in assay [15], 0.508 (inactive); in [16], 1.6 (inactive); in assay [17], 1.11 (inactive); in [18], -0.493 (inactive); in [19], -0.29. The values for the composite z-score in [14] and in assay [20] were 1.01 (inactive) and -0.105, respectively.

In the case of `CON=C(C)CCN1CCc2nc(-c3ccccc3)c(-c3ccccc3)cc2C1`, the z-score in assay [1] is -0.119; in [2] it was 0.728; in assay [3], 0.0133; in assay [4] it was -2.98; in assay [5], -1.5; in assay [6], 1.03. Moreover, the z-score in assay [7] was -0.144 (inactive); in assay [8], -0.0566; in assay [9], 0.446; in [10] it was 1.73 (inactive); in [11], 1.86; in [12] it was -6.56 (inactive). Besides, the z-score was -0.217 (inactive) in assay [13]; 0.958 (inactive) in assay [15]; 0.886 (inactive) in assay [16]; 0.83 (inactive) in [17]; -2.48 (inactive) in [18]; 1.14 in assay [19]. The values for the composite z-score in [14] and in assay [20] were -0.467 (inactive) and -0.0115, respectively.

Consider `O=C1C2=CC[C@H]3C(=O)N(Cc4ccccc4)C(=O)[C@H]3[C@H]2[C@H](O)[C@@H]2O[C@H]12`, for which the z-score was -0.77 in assay [1]; -0.238 in assay [2]; -4.47 in assay [3]; -3.28 in assay [4]; -3.83 in assay [5]; -2.12 in assay [6]. In addition, the z-score was 1.02 (inactive) in [7]; -1.05 in assay [8]; -2.91 in assay [9]; 0.152 (inactive) in assay [10]; 0.35 in [11]; -2.16 (inactive) in [12]. In addition, the z-score was -5.73 (inactive) in [13]; 0.0821 (inactive) in assay [15]; -1.22 (inactive) in assay [16]; -0.416 (inactive) in assay [17]; -0.425 (inactive) in assay [18]; -3.38 in assay [19]. Further, the composite z-score in assay [14] was -1.59 (inactive); in assay [20], 0.0006.

As to `Cc1cc(C)c(-c2cc([C@H](C)ON=C[C@@H](C)[C@H](OCc3ccccc3)C(C)C)on2)c(C)c1`, the z-score is 0.66 in assay [1]; -0.0328 in assay [2]; 0.163 in assay [3]; 0.682 in [4]; -0.234 in [5]; 3.57 in assay [6]. The z-score was -0.508 (inactive) in [7]; -0.149 in assay [8]; -0.143 in assay [9]; -0.0597 (inactive) in assay [10]; -0.811 in [11]; 0.462 (inactive) in assay [12]. The z-score was -0.258 (inactive) in [13]; -0.23 (inactive) in [15]; 0.255 (inactive) in [16]; 0.262 (inactive) in assay [17]; 0.336 (inactive) in assay [18]; -0.522 in [19]. Also, the composite z-score was -0.382 (inactive) in [14] and 0.02 in assay [20].

For the molecule `CC(C)(C)N1C(=O)[C@H]2[C@H]3[C@H](O)[C@H](O)CC(=NNC(=O)OCc4ccccc4)[C@H]3CC[C@H]2C1=O`, the z-score in assay [1] was -1.13; in assay [2], 1.11; in assay [3], -0.516; in assay [4], -0.269; in [5], -0.934; in assay [6], -0.639. In addition, the z-score in assay [7] is -1.49 (inactive); in assay [8], -0.411; in assay [9] it was -0.823; in assay [10] it was 0.321 (inactive); in assay [11], -0.558; in [12], -4.15 (inactive). The z-score was 0.0137 (inactive) in assay [13]; 0.118 (inactive) in [15]; -0.589 (inactive) in assay [16]; 0.352 (inactive) in assay [17]; -0.645 (inactive) in assay [18]; -0.198 in [19]. Besides, the composite z-score in [14] is -2.25 (inactive); in assay [20], 0.0282.

Take `Cc1ccc(S(=O)(=O)N[C@@H]2COC(=O)CC=C[C@@H](C)[C@H](NS(=O)(=O)c3ccc(C)cc3)COC(=O)[C@H](C)NC(=O)CC=C[C@H]2C)cc1`: the z-score is 0.697 in [1]; -0.0454 in [2]; 0.428 in [3]; -0.987 in assay [4]; 0.158 in assay [5]; 0.209 in assay [6]. Besides, the z-score is 0.099 (inactive) in assay [7]; 0.389 in assay [8]; 1.03 in assay [9]; -0.395 (inactive) in assay [10]; -0.286 in [11]; -0.547 (inactive) in [12]. The z-score is 0.341 (inactive) in assay [13]; -0.143 (inactive) in [15]; -0.188 (inactive) in [16]; 0.983 (inactive) in assay [17]; 0.0462 (inactive) in [18]; -0.24 in assay [19]. The composite z-score in assay [14] is 0.576 (inactive); in assay [20], -0.227.

Consider `O=C1[C@H]2[C@H]3[C@H](O)[C@H](O)CC(=NOC[C@@H](O)COCc4ccco4)[C@@H]3CC[C@H]2C(=O)N1c1cccc(Oc2ccccc2)c1`, for which the z-score was -0.382 in [1]; -0.454 in assay [2]; -1.19 in [3]; -0.163 in assay [4]; 0.0958 in assay [5]; -0.0749 in assay [6]. In addition, the z-score was -0.785 (inactive) in assay [7]; 0.688 in assay [8]; -0.105 in assay [9]; 0.0561 (inactive) in [10]; 0.928 in assay [11]; -0.378 (inactive) in [12]. The z-score is 0.25 (inactive) in assay [13]; -0.389 (inactive) in [15]; -1 (inactive) in assay [16]; -0.25 (inactive) in assay [17]; -1.28 (inactive) in assay [18]; 0.0789 in assay [19]. Also, the composite z-score in assay [14] was 0.295 (inactive); in assay [20], 0.1.

For the molecule `CC#CCOCCC=C1c2ccccc2[C@@H](OC)[C@@H]1C`, the z-score was 0.0337 in assay [1]; 0.182 in assay [2]; 0.788 in [3]; -2.36 in assay [4]; -0.234 in assay [5]; -0.19 in assay [6]. For the same molecule, the z-score in [7] was -0.669 (inactive); in assay [8] it was -0.773; in [9] it was -0.831; in assay [10], 0.349 (inactive); in [11], 0.651; in assay [12], -1.71 (inactive). Also, the z-score in assay [13] was -0.725 (inactive); in assay [15], 0.204 (inactive); in [16], -0.551 (inactive); in [17] it was -0.158 (inactive); in [18], 0.212 (inactive); in assay [19], 0.258. Further, the composite z-score in [14] is -0.412 (inactive); in assay [20], 2.61.

As to `CC(CCC(=O)OC[C@H]1O[C@H](C#Cc2ccccc2)C=C[C@@H]1Oc1ccc(C)cc1)=NOC(C)CN1CCCc2nc(C)c(C)cc21` (stereo not given in full), the z-score in [1] was -0.177; in assay [2] it was -0.271; in [3], 0.267; in assay [4], -2.18; in [5], -1.39; in assay [6], 0.542. The z-score was -2.38 (inactive) in assay [7]; -0.7 in [8]; -0.74 in assay [9]; -0.719 (inactive) in [10]; -0.374 in assay [11]; -0.525 (inactive) in assay [12]. In addition, the z-score in [13] is -0.541 (inactive); in assay [15] it was 0.335 (inactive); in assay [16] it was 0.797 (inactive); in [17], 0.879 (inactive); in assay [18] it was -0.41 (inactive); in assay [19] it was -0.0206. The composite z-score in assay [14] was 0.589 (inactive); in assay [20], 0.257.
